# ± gives the standard deviation.
# Experiments:
# Conditions in all cases: modulator concentration 10 µM
# [1] = test system: RAW-Dual (murine macrophage reporter line); test: NF-kB reporter (SEAP) activity fold change vs agonist alone; higher = enhanced NF-kB activity
# Method in brief: (§1)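 Overnight stimulation with a PRR agonist followed pre-incubation for 1 hour at 37 °C with compound at 10 μM final. This was done in RAW-Dual murine macrophage reporter cells seeded at 50 000 per well in 384-well plates. NF-κB (SEAP, QUANTI-Blue absorbance at 620 nm) and IRF (Lucia luciferase, QUANTI-Luc luminescence) were read from the supernatant. Each reporter's fold change relative to the mean agonist-only control on the same plate was averaged over replicate plates.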
# [2] = test system: RAW-Dual (murine macrophage reporter line); test: IRF reporter (Lucia luciferase) activity fold change vs agonist alone; higher = enhanced IRF activity
# Method in brief: as §1
# [3] = test system: RAW-Dual (murine macrophage reporter line); test: viability score (confluency relative to resting cells, overnight) (fraction); higher = more viable, active = viable (0.7 or more)
# Method in brief: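 Confluency was the readout: RAW-Dual macrophages were imaged with IncuCyte after an overnight exposure to compound at 10 μM final. IncuCyte software produced two masks over all imaged wells. The viability score expresses confluency against resting cells, and both masks had to exceed 70% of resting cells for a compound to meet the cutoff.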
# [4] = agonist: CpG ODN 1826 0.5 ug/mL
SMILES,"NF-kB reporter [1, 4]",NF-kB reporter ([1]; agonist: LPS 0.1 ug/mL),NF-kB reporter ([1]; agonist: MPLA […]),IRF reporter ([2]; agonist: 3'3'-cGAMP 10 ug/mL),IRF reporter ([2]; agonist: LPS 0.1 ug/mL),IRF reporter ([2]; agonist: MPLA […]),viability score [3]
O=C(NCCN1C(=O)c2ccccc2C1(O)c1ccc(Cl)cc1)Nc1ccccc1 (stereo not given),1.28 ± 0.1,0.219 ± 0.011,0.22 ± 0.02,0.841 ± 0.045,0.0475 ± 0.0035,0.0497 ± 0.0069,0.73 (active)
O=C1C(N2CCC(O)C2)CCN1CC(F)(F)F (stereo not given),0.992 ± 0.12,1.04 ± 0.1,0.876 ± 0.086,1.03 ± 0.053,1.22 ± 0.079,1.24 ± 0.15,1.01 (active)
CN(C)c1ccc(C2N(C)c3ccccc3N2C)cc1,1.2 ± 0.19,1.69 ± 0.13,2.19 ± 0.2,0.939 ± 0.031,1.88 ± 0.23,1.94 ± 0.25,0.858 (active)
COc1ccc2c(C)nc(Nc3nc(C)cc(-c4ccccc4)n3)nc2c1,0.791 ± 0.079,0.879 ± 0.065,1.07 ± 0.1,0.914 ± 0.043,1.28 ± 0.12,1.37 ± 0.17,1.03 (active)
CC(NC(=O)C(=O)Nc1ccc(F)cc1)c1ccccc1 (stereo not given),0.972 ± 0.074,0.984 ± 0.18,0.939 ± 0.097,0.987 ± 0.069,1.22 ± 0.21,1.28 ± 0.2,0.994 (active)
COC(=O)Nn1cnnc1,1.03 ± 0.17,1.08 ± 0.087,0.97 ± 0.095,0.984 ± 0.025,1.25 ± 0.22,1.39 ± 0.24,1 (active)
Oc1ccc(Nc2nc(Nc3ccc(O)cc3)nc(N3CCOCC3)n2)cc1,0.559 ± 0.13,2.28 ± 0.18,4.45 ± 0.34,0.383 ± 0.016,2.4 ± 0.25,4.43 ± 1.1,0.757 (active)
CC(C)(C)N1CC(c2nc3ccccc3n2Cc2c(F)cccc2Cl)CC1=O (stereo not given),1.28 ± 0.094,1.1 ± 0.088,0.901 ± 0.041,1.2 ± 0.06,1.15 ± 0.1,1.28 ± 0.19,0.974 (active)
CC(C(=O)O)c1ccc2c(c1)CC(=O)c1ccccc1S2 (stereo not given),1.19 ± 0.18,1.19 ± 0.43,0.977 ± 0.06,1.03 ± 0.032,1.26 ± 0.42,1.22 ± 0.13,0.988 (active)
CC(O)C(=O)O.CN1CCN(c2ccc3nc(-c4c(N)c5c(F)cccc5[nH]c4=O)[nH]c3c2)CC1,0.167 ± 0.011,0.107 ± 0.0086,0.294 ± 0.019,2.41 ± 0.23,0.434 ± 0.076,0.506 ± 0.084,0.966 (active)
O=C(c1cc2ccccc2o1)N1CC(N2C(=O)CCC2=O)C1,0.894 ± 0.054,0.957 ± 0.076,1.05 ± 0.066,1.03 ± 0.055,1.32 ± 0.26,1.44 ± 0.38,0.985 (active)
N#Cc1c(NC(=O)c2cccc3ccccc23)sc2c1CCCC2,1.67 ± 0.13,0.863 ± 0.073,1.14 ± 0.12,0.616 ± 0.019,1.35 ± 0.18,1.48 ± 0.23,0.879 (active)
Cc1ccc(CN2C3=NCCCN3c3ccccc32)cc1.Cl,0.294 ± 0.047,1.25 ± 0.13,1.32 ± 0.17,0.881 ± 0.026,1.27 ± 0.17,1.34 ± 0.2,0.999 (active)
O=C(CSc1ccc(F)cc1)N1CCn2nc3c(c2C1)CCC3,1.39 ± 0.087,1.01 ± 0.1,1.05 ± 0.056,1.03 ± 0.11,1.03 ± 0.064,1.03 ± 0.12,1 (active)
CC1C(=O)N2CCCc3cc(S(=O)(=O)N4CCN(c5cccc(Cl)c5)CC4)cc1c32 (stereo not given),0.755 ± 0.24,0.894 ± 0.073,0.971 ± 0.052,0.598 ± 0.044,1.2 ± 0.23,1.22 ± 0.37,0.996 (active)
Cl.Cl.NC1=NN(c2ccc(N)cc2)CC1,0.251 ± 0.043,1 ± 0.084,0.991 ± 0.13,0.763 ± 0.035,1.34 ± 0.28,1.22 ± 0.15,1 (active)
CN(C)c1ncc(NC(=O)c2ccc(Oc3ncccn3)cc2)c(N(C)C)n1,0.856 ± 0.086,0.953 ± 0.075,0.849 ± 0.065,0.991 ± 0.053,1.2 ± 0.083,1.08 ± 0.14,0.985 (active)
CN1CCN(c2ccc(C(=O)Nc3n[nH]c4ccc(Cc5cc(F)cc(F)c5)cc34)c(NC3CCOCC3)c2)CC1,0.971 ± 0.043,1.21 ± 0.097,1.87 ± 0.11,0.129 ± 0.0061,0.482 ± 0.14,0.465 ± 0.13,0.947 (active)
O=C(Nc1ccc(-c2cn3ccsc3n2)cc1)C1CCCC1,1.14 ± 0.09,1.1 ± 0.15,1.37 ± 0.13,0.69 ± 0.027,1.23 ± 0.18,1.38 ± 0.23,0.962 (active)
O=C(CC(c1ccccc1)c1ccccc1)Nc1ccc(CC(=O)N2CCC(O)CC2)cc1,1.03 ± 0.078,1.13 ± 0.097,0.907 ± 0.11,1.05 ± 0.062,1.13 ± 0.082,1.25 ± 0.1,1.01 (active)
CCN1CCN(S(=O)(=O)c2ccc(Oc3ccccc3)cc2)CC1,1 ± 0.061,1.01 ± 0.11,1.09 ± 0.036,0.905 ± 0.043,1.09 ± 0.1,1.03 ± 0.21,0.996 (active)
NC(=O)OCC(COC(N)=O)c1ccccc1,1.06 ± 0.079,1.02 ± 0.05,1.04 ± 0.095,1.16 ± 0.26,0.945 ± 0.062,0.94 ± 0.11,1 (active)
OCc1ccccc1OC1OC(CO)C(O)C(O)C1O (stereo not given),1.13 ± 0.27,1.07 ± 0.094,1.05 ± 0.069,0.889 ± 0.03,1.22 ± 0.23,1.13 ± 0.19,1 (active)
COc1ccc(S(=O)(=O)N(CC(=O)Nc2ccccc2F)c2ccc(C)cc2)cc1OC,0.984 ± 0.087,0.987 ± 0.057,0.933 ± 0.059,0.979 ± 0.024,1.54 ± 0.12,1.16 ± 0.26,1.01 (active)
NC(=O)CN1C(=O)C2C3c4ccccc4C(c4ccccc43)C2C1=O (stereo not given),1.1 ± 0.083,0.962 ± 0.073,0.965 ± 0.036,0.938 ± 0.065,0.946 ± 0.092,0.976 ± 0.15,0.995 (active)

# Reference: the supplement of paper PMC10646978
